# In the library only some 4.7% were active in any assay of this set; here they are far more common.
# EBI2 antag = EBI2 receptor antagonists, beta-arrestin recruitment, primary screen, cell-based, luminescence, 7a,25-OHC stimulation, uHTS; 7a,25-OHC stimulated; inhibition, % at 5 µM; G-protein coupled receptor 183 (Homo sapiens), P32249; actives 0.81% (n = 360,000); AID 651636, 2012; in the data active = inhibition above about 38%;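 note: enzyme fragment complementation signal reports receptor beta-arrestin coupling in cells; 0% = agonist plus DMSO wells and 100% = wells without agonist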
# Target sequence (P32249 whole entry, looked up, the tested form may be a part): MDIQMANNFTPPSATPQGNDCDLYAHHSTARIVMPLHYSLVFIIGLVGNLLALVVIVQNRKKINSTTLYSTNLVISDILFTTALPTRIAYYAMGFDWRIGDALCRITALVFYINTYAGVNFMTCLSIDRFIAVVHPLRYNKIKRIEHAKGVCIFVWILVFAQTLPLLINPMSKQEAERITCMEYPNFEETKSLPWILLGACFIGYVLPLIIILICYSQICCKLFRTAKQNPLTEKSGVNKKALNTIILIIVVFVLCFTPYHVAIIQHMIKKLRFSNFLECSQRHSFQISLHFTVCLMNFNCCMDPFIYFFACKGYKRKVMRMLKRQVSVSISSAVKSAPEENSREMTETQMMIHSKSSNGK
# PfHsp90 set2 = growth inhibition of PfHsp90-expressing yeast, primary screen, antimalarial PfHsp90 inhibitor project, S. cerevisiae, BacTiter-Glo luminescence, single point, set 2; actives 0.32% (n = 310,000); BacTiter-Glo ATP, 48 h; yeast lacking PDR1 and PDR3 efflux regulators; inhibition, % at 9.4 µM; AID 504621, 2011;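 active = every replicate shows inhibition above about 80%, whatever the replicate mean, limit read from the data; inconclusive = mean inhibition reaches the set limit but some replicate falls short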;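 note: 0% = DMSO neutral controls and 100% = 20 µM radicicol positive controls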
# tim10-1 inh = growth inhibitors of tim10-1 mutant yeast, primary screen, luminescence, uHTS; S. cerevisiae tim10-1 ts strain growth, BacTiter-Glo, 24 h; inhibition, % at 20 µM; actives 2.2% (n = 330,000); AID 463190, 2010;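 active = inhibition of at least 40%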;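 note: mutant grown at 25 °C; 0% = DMSO wells with yeast and 100% = wells holding no yeast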
# tim23-1 inh = growth inhibitors of tim23-1 mutant yeast, primary screen, luminescence, uHTS | S. cerevisiae tim23-1 growth, BacTiter-Glo luminescence, 24 h | actives 1.3% (n = 330,000) | inhibition, % at 20 µM;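 active = growth inhibition of the mutant yeast at or above 50%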;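 note: temperature-sensitive mutant grown at 25 °C; plate controls were DMSO-treated mutant yeast for no effect and medium wells lacking yeast for full effect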
# SKKanGAS inh = S. pyogenes SKKanGAS growth inhibitors in kanamycin, primary screen, streptokinase expression inhibitor project, SKKanGAS strain, BacTiter-Glo luminescence. 6 h. inhibition, % at 7.5 µM. actives 1.3% (n = 300,000);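 active = mean replicate score, as percent of positive control median, at least 50; inconclusive = mean below 50 but one replicate at or above 50; inactive = mean and every replicate below 50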;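 note: strain carries kanamycin resistance gene driven by streptokinase promoter and grows in 40 µg/ml kanamycin; loss of luminescence reflects streptokinase promoter inhibition or plain growth inhibition; 0% = median of DMSO wells and 100% = positive control at its reference dose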
# TIM10 inh = growth inhibitors of isogenic TIM10 control yeast, primary screen, counter-screen for tim10-1 yeast inhibitor project, luminescence, uHTS; AID 463195, 2010; actives 1.4% (n = 330,000); S. cerevisiae TIM10 strain growth, BacTiter-Glo luminescence, 24 h; inhibition, % at 10 µM;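 active = inhibition of 40% or more at the single tested concentration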;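 note: wild-type TIM10 isogenic control strain grown at permissive 25 °C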
# tim10-1 confirm = growth inhibitors of tim10-1 mutant yeast, confirmation, single concentration, luminescence, S. cerevisiae; shares compounds with tim10-1 inh; S. cerevisiae tim10-1 ts strain growth, BacTiter-Glo, 24 h; inhibition, % at 20 µM; actives 56% (n = 7,400);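 active = inhibition of yeast growth at or above a set limit in either of two repeat tests at 20 µM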;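 note: tim10-1 mutant grown at permissive 25 °C to find synthetic lethal compounds; 0% = DMSO yeast wells and 100% = medium wells without yeast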
# The depositor's hits bear a star; ? = inconclusive; · = no result shown.
SMILES,EBI2 antag,PfHsp90 set2,tim10-1 inh,tim23-1 inh,SKKanGAS inh,TIM10 inh,tim10-1 confirm
CC(C)(C)C1CCc2nc(NC(=O)Cc3cn4ccsc4n3)sc2C1 (centres undefined),14.1,-9.7,57.3*,47.3,46.6,29.9,33.6*
Cc1csc(NC(=O)c2ccc(C)c(S(=O)(=O)N3CCOCC3)c2)n1,·,·,41.2*,12.1,0.6,18.7,14.9
CCN(CC)S(=O)(=O)c1ccc(C)c(NC(=O)/C=C/c2cccs2)c1,3.7,3.7,45.4*,27.6,-3.1,28.2,30.4*
COc1cc2c(cc1OC)C(c1ccc3c(c1)Cc1ccccc1-3)OC(=O)C2 (centres undefined),-9.9,·,·,·,·,·,·
CCOc1ccc(C(=O)CN2CCN(S(=O)(=O)c3ccc(OC)cc3)CC2)cc1,9.1,16.7,42.5*,48.4,1.8,23.3,42.0*
Brc1ccc(N=Nc2ccc3ccccc3n2)cc1,43.1,-20.5,40.1*,26.5,19.3,19.0,25.9
Cc1cccc(C(=O)NCCC(=O)Nc2ccc(F)c([N+](=O)[O-])c2)c1,-18.1,11.1,-10.3,1.9,-2.4,-0.4,·
CC(C)(C)n1nnnc1C(c1cccs1)N1CCCc2ccccc21 (centres undefined),5.6,-21.2,42.6*,47.9,0.3,27.3,38.5*
O=c1[nH]c(/C=C\c2cccc(Cl)c2)nc(O)c1[N+](=O)[O-],-2.7,-21.4,3.9,0.1,7.9,6.8,·
CCCC(=O)N1CCCC1(C)C(=O)Nc1ccc2cn[nH]c2c1 (centres undefined),0.2,·,·,·,·,·,·
CCOC(=O)c1c(NC(=S)N2CCN(C)CC2)sc(C)c1-c1ccccc1,7.5,-7.2,42.9*,45.1,50.1*,28.3,31.4*
Cn1c(-c2ccccc2O)cc2ccccc21,2.4,21.5,47.8*,39.4,0.6,24.5,28.6*
C=C(C)c1cccc(C(C)(C)NC(=O)Nc2ccc(C(C)=O)cc2)c1,0.0,8.8,42.7*,34.5,8.1,14.1,21.6
CC(=O)Nc1ccc(/C=N/Nc2nc3ccccc3[nH]2)cc1,-7.2,-1.8,0.0,-8.9,-15.1,8.9,·
NC(=O)C(=O)N/N=C/c1c2ccccc2cc2ccccc12,-1.5,-4.9,14.0,19.0,0.8,1.6,·
CC(Sc1nc(NCc2ccccc2)nc(N(C)C)n1)C(=O)Nc1ccccc1 (centres undefined),1.3,-18.9,34.4,36.1,9.0,29.7,·
O=C(Cc1ccc2c(c1)OCCO2)Nc1cc(C(F)(F)F)ccc1N1CCOCC1,23.5,-13.3,41.3*,42.4,·,14.3,27.7
O=C1CC(c2ccccc2)CC(O)=C1C=Nc1ccc(Cl)cc1 (centres undefined),3.5,1.6,27.4,7.1,1.0,26.0,·
Cc1cc(C)cc(NC(=O)c2cc(S(=O)(=O)NCc3ccco3)ccc2F)c1,13.8,-14.9,46.0*,41.3,0.5,38.7,40.1*
O=c1c2c(-c3cccs3)csc2ncn1/N=C/c1ccc(OC(F)F)cc1,8.3,0.1,46.6*,46.4,12.8,37.7,38.8*
CC(C)C(c1nnnn1Cc1ccco1)N1CCN(c2cccc(Cl)c2)CC1 (centres undefined),14.4,5.1,41.1*,40.3,-3.8,21.6,14.7
CCN1C[C@@H]2[C@@H]3C(=O)N(Cc4ccccc4)C(=O)[C@@H]3[C@](C)(C1=O)N2C(=O)c1ccc(Cl)c(Cl)c1,-7.3,-10.4,·,·,·,·,·
Cc1ccccc1C(=O)Nc1ccccc1C(=O)NCc1ccccc1,-16.0,-13.5,42.6*,29.6,5.3,24.9,36.0*
CCC(=O)Oc1c(S(=O)(=O)c2ccc(C)cc2)c(C)nn1C(C)(C)C,-8.7,-17.3,43.7*,42.9,-1.6,13.1,22.9
COc1ccc(/C(N)=N/OC(=O)CCC2CCCC2)cc1OC,8.2,-30.1,45.7*,20.1,2.4,8.7,36.8*
SMILES,EBI2 antag,PfHsp90 set2,tim10-1 inh,tim23-1 inh,SKKanGAS inh,TIM10 inh,tim10-1 confirm
CCc1sc(C(=O)Nc2ncccc2C)cc1C,-0.5,19.7,2.2,19.6,-6.4,-14.8,·
Cc1cc(NC(=O)C(C)Oc2ccccc2)no1 (centres undefined),5.0,-2.3,2.9,8.2,-3.9,-16.2,·
COc1ccccc1-c1cc(C(=O)NCc2ccccc2)no1,16.6,16.9,43.6*,41.0,-21.6,27.4,25.6
O=c1[nH]c2cc3ccccc3cc2nc1C(F)(F)F,0.2,15.3,42.2*,5.7,10.5,17.0,-9.2
COC(=O)c1cc(NC(=O)c2ccccc2)c(=O)oc1C,2.0,22.9,11.6,16.7,1.4,19.1,·
Cc1cccc(NC(=S)N/N=C/c2cccc(O)c2)c1C,-6.6,3.8,23.7,13.6,1.1,30.9,·
Cc1sc2nc(COC(=O)CNC(=O)c3ccc(C(C)(C)C)cc3)[nH]c(=O)c2c1C,-1.8,-0.2,26.5,19.4,19.5,-12.3,·
S=C(Nc1cccc(Cl)c1Cl)N1CCC2(CC1)OCCO2,-11.5,-13.8,10.3,11.4,-4.8,-9.0,·
N#C/C(=C/c1ccc(-c2ccc(Br)cc2)o1)C(=O)NC1CCCCC1,26.1,-0.5,22.2,18.9,13.6,18.9,·
O=C(c1cc2c(=O)n3ccccc3nc2s1)N1CCN(Cc2ccc3c(c2)OCO3)CC1,3.8,·,43.1*,42.1,2.1,39.8,29.6
CCOC(=O)Cn1c(=O)oc2cc(S(=O)(=O)N(C)c3cccc(C)c3)ccc21,-5.2,-28.7,-11.1,-2.1,3.0,-21.1,·
N#CC(CC(=O)c1ccc(F)cc1)c1ccc2c(c1)OCO2 (centres undefined),13.6,-7.4,40.5*,38.9,1.5,18.0,30.9*
Cc1cc(S(=O)(=O)N2CCN=C2c2ccccc2)c(Cl)cc1Cl,-4.6,10.2,13.5,22.6,-3.9,13.9,·
O=S(=O)(/C=C/c1ccccc1)n1cnc2ccccc21,13.2,-0.7,44.4*,29.0,-2.2,37.6,32.3*
CCCCCCc1cc2cc(S(=O)(=O)c3ccc(C)cc3)c(=O)oc2cc1O,-14.7,6.7,13.7,6.7,16.3,-11.6,·
CC1Cc2ccccc2N1C(=O)CSc1nnc(N)s1 (centres undefined),-3.8,5.5,1.0,-1.1,-5.4,2.4,·
CCCC(=O)N1CCC1(C)C(=O)Nc1ccc2scnc2c1 (centres undefined),-2.3,·,·,·,·,·,·
